# ChEMBL document CHEMBL1961873, “Compounds: GSK PKIS; Assays: Nanosyn kinase panel” (2012)
# What was measured:
# [1] = target: T1, Inhibitor of nuclear factor kappa-B kinase subunit epsilon (Homo sapiens) (UniProt Q14164); details: at 1 µM;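 also: reported values are averaged percent inhibition figures against human IKKε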
# T1 sequence (whole entry): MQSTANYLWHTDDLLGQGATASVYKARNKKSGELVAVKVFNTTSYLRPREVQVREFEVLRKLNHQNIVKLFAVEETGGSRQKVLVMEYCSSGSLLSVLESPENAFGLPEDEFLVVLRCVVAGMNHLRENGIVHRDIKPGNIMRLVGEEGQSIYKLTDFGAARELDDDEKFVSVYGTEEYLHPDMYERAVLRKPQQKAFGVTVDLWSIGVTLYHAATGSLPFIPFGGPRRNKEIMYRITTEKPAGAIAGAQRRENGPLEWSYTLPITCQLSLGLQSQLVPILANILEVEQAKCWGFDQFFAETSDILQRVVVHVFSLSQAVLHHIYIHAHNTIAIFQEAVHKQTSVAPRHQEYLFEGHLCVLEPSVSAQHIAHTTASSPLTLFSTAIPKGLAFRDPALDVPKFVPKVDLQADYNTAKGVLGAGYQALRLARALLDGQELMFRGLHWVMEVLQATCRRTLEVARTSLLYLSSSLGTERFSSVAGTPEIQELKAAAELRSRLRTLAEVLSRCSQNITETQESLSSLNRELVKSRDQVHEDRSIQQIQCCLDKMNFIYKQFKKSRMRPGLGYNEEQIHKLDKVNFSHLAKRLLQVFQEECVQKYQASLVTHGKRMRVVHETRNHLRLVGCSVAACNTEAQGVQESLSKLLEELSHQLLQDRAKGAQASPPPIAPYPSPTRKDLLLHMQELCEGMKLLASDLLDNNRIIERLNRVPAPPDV
# [2] = target: T2, Serine/threonine-protein kinase Nek1 (Homo sapiens) (UniProt Q96PY6); details: at 0.1 µM
# T2 sequence (whole entry): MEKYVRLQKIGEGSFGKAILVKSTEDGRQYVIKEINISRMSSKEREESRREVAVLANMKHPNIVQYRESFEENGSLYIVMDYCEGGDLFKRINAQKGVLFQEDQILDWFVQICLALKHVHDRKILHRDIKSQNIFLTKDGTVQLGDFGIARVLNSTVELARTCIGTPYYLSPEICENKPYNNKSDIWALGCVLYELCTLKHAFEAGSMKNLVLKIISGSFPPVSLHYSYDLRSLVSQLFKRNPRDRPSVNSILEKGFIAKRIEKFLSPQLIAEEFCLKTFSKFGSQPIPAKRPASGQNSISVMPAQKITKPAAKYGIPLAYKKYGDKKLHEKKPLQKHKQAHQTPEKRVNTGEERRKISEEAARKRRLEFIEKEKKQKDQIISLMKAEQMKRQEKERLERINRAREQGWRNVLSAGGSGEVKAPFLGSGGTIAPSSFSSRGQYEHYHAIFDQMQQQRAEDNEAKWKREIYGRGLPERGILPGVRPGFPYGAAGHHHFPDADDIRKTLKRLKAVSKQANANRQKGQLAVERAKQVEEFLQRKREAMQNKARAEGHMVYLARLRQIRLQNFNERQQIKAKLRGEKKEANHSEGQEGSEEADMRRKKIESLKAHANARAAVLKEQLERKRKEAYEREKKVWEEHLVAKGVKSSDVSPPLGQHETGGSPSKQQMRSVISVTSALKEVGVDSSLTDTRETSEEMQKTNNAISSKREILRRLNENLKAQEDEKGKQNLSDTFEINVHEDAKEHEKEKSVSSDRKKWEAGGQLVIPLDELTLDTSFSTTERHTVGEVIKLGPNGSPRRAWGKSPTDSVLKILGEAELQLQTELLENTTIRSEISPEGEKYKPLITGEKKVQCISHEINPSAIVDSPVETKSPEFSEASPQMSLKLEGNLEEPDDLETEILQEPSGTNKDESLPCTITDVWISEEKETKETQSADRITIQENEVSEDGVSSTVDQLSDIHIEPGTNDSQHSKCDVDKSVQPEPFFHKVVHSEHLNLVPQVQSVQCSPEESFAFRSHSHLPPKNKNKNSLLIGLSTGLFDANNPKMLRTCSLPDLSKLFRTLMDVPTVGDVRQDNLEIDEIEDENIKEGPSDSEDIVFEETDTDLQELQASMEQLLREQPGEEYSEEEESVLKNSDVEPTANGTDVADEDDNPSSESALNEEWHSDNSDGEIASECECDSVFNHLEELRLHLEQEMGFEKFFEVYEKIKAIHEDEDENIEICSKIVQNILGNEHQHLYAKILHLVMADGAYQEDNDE
# [3] = target: T2, Serine/threonine-protein kinase Nek1 (Homo sapiens); details: at 1 µM
# [4] = target: T3, Serine/threonine-protein kinase Nek2 (Homo sapiens) (UniProt P51955); details: at 0.1 µM
# T3 sequence (whole entry): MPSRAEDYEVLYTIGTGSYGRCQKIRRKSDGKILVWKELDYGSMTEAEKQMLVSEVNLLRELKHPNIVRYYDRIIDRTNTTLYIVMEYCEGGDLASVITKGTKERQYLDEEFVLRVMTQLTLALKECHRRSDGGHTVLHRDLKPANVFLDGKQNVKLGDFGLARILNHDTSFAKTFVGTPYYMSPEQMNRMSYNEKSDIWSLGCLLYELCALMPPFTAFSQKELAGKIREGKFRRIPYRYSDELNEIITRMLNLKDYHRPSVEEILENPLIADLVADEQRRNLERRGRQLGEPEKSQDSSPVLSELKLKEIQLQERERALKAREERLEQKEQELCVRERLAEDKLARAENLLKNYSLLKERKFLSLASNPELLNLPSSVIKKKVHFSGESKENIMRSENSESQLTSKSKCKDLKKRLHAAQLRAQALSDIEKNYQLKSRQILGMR
# [5] = target: T3, Serine/threonine-protein kinase Nek2 (Homo sapiens); details: at 1 µM
# [6] = target: Serine/threonine-protein kinase Nek6 (Homo sapiens) (UniProt Q9HC98); details: at 0.1 µM
# [7] = target: Serine/threonine-protein kinase Nek6 (Homo sapiens) (UniProt Q9HC98); details: at 1 µM
# [8] = target: Serine/threonine-protein kinase Nek7 (Homo sapiens) (UniProt Q8TDX7); details: at 0.1 µM
# [9] = target: Serine/threonine-protein kinase Nek7 (Homo sapiens) (UniProt Q8TDX7); details: at 1 µM
# [10] = target: T4, Serine/threonine-protein kinase Nek9 (Homo sapiens) (UniProt Q8TD19); details: at 0.1 µM
# T4 sequence (whole entry): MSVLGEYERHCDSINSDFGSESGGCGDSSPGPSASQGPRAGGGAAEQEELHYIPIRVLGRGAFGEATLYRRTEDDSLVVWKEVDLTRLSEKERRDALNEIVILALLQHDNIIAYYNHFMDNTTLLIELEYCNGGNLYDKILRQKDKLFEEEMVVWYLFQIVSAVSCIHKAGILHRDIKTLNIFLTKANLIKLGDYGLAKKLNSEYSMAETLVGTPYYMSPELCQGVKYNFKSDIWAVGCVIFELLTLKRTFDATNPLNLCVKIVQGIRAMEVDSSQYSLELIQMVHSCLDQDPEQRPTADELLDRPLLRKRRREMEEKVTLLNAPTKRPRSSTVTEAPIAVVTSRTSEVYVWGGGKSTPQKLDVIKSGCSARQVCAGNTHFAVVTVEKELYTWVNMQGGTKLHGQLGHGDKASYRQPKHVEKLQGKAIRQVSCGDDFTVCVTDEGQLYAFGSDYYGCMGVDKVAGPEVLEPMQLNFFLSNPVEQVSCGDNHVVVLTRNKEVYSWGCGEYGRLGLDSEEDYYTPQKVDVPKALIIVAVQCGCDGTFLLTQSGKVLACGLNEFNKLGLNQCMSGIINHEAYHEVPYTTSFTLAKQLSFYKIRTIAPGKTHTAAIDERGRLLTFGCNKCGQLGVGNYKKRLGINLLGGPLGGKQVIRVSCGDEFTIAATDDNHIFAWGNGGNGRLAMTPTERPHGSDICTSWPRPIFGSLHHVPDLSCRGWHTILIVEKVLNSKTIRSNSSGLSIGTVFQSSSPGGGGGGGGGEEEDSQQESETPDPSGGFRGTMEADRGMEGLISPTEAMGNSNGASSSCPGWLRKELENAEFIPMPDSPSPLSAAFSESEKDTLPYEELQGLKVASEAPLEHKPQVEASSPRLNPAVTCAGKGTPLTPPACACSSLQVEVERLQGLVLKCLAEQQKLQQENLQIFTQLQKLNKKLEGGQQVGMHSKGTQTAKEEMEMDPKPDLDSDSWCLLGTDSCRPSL
# [11] = target: T4, Serine/threonine-protein kinase Nek9 (Homo sapiens); details: at 1 µM
# [12] = target: Serine/threonine-protein kinase PLK1 (Homo sapiens) (UniProt P53350); details: at 0.1 µM
# [13] = target: Serine/threonine-protein kinase PLK1 (Homo sapiens) (UniProt P53350); details: at 1 µM
# [14] = target: T5, Dual specificity protein kinase TTK (Homo sapiens) (UniProt P33981); details: at 0.1 µM
# T5 sequence (whole entry): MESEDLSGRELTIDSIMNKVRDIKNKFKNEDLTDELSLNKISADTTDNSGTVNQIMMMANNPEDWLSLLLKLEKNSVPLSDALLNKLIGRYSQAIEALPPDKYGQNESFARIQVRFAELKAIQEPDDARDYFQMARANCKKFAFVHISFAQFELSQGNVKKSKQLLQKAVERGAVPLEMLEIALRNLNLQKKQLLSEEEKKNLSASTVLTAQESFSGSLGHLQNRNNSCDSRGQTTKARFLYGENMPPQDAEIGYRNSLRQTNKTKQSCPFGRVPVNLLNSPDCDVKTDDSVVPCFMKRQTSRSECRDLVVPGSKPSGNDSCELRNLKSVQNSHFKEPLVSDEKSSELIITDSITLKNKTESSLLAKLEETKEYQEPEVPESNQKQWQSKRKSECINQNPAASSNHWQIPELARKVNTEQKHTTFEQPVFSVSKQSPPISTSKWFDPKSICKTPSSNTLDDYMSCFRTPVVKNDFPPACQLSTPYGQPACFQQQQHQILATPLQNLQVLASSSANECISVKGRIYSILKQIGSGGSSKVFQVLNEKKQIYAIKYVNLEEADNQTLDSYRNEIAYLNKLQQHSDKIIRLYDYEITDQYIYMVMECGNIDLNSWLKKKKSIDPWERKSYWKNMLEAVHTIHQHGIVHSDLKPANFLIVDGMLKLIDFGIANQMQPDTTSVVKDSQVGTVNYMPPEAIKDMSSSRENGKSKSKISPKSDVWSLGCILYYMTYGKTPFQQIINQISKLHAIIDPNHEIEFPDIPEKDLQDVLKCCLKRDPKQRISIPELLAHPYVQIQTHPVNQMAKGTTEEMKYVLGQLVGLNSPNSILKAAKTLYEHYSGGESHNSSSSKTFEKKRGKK
# [15] = test system: T6, Receptor-type tyrosine-protein kinase FLT3 (Homo sapiens), P36888 [D835Y]; details: at 1 µM
# T6 sequence (whole entry): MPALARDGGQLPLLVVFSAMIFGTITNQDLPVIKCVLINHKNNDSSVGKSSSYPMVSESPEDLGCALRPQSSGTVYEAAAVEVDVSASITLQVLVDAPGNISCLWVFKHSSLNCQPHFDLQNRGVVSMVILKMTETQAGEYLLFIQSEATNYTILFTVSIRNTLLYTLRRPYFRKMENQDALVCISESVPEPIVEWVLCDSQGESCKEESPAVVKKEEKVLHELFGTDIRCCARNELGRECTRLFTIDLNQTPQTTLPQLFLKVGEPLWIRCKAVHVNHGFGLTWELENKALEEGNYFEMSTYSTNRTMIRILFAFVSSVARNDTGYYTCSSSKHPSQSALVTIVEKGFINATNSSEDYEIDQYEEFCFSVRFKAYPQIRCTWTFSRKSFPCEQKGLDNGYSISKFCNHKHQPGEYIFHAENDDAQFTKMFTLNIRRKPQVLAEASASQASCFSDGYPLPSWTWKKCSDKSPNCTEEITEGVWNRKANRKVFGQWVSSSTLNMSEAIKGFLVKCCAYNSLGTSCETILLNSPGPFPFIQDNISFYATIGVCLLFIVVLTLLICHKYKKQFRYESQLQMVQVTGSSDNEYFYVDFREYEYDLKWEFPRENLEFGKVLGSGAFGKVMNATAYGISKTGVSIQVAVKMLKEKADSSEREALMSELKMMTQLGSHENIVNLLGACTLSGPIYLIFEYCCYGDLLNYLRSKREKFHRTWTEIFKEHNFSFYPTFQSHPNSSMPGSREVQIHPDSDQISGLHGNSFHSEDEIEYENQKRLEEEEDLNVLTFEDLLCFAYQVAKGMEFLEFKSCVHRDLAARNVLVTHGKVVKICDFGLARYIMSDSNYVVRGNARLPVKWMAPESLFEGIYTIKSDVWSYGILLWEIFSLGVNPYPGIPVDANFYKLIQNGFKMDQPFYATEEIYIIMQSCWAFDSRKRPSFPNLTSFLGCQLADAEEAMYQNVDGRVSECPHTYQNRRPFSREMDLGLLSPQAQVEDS
# [16] = target: Vascular endothelial growth factor receptor 3 (Homo sapiens) (UniProt P35916); details: at 0.1 µM
# [17] = target: Vascular endothelial growth factor receptor 3 (Homo sapiens) (UniProt P35916); details: at 1 µM
# [18] = target: Macrophage colony-stimulating factor 1 receptor (Homo sapiens) (UniProt P07333); details: at 0.1 µM
# [19] = target: Macrophage colony-stimulating factor 1 receptor (Homo sapiens) (UniProt P07333); details: at 1 µM
# [20] = target: Tyrosine-protein kinase Fyn (Homo sapiens) (UniProt P06241); details: at 0.1 µM
# Sequence of Tyrosine-protein kinase Fyn (Homo sapiens) (P06241 2-537 limits assumed): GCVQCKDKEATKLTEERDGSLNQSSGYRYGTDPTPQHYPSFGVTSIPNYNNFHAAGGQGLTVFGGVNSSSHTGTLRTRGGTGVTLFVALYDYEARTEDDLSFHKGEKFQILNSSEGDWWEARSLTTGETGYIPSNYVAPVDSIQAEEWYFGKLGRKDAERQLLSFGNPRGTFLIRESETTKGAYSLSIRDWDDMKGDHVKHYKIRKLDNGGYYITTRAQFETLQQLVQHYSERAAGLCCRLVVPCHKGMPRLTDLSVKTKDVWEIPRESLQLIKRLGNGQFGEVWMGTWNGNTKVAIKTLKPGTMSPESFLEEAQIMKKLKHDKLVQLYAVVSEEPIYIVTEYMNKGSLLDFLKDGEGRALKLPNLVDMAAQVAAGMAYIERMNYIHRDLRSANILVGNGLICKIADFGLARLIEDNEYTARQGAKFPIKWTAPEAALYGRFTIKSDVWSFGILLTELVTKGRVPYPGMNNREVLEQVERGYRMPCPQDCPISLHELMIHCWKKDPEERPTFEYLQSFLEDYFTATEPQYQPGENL
# Sequence of Serine/threonine-protein kinase Nek6 (Homo sapiens) (Q9HC98 whole entry): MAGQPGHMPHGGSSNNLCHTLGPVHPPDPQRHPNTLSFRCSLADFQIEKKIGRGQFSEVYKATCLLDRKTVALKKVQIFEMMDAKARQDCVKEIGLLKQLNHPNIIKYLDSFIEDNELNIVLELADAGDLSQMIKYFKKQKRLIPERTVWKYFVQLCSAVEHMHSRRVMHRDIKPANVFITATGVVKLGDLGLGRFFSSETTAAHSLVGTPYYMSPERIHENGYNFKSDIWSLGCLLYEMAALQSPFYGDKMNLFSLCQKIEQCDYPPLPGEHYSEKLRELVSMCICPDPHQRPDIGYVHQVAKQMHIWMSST
# Sequence of Vascular endothelial growth factor receptor 3 (Homo sapiens) (P35916 whole entry): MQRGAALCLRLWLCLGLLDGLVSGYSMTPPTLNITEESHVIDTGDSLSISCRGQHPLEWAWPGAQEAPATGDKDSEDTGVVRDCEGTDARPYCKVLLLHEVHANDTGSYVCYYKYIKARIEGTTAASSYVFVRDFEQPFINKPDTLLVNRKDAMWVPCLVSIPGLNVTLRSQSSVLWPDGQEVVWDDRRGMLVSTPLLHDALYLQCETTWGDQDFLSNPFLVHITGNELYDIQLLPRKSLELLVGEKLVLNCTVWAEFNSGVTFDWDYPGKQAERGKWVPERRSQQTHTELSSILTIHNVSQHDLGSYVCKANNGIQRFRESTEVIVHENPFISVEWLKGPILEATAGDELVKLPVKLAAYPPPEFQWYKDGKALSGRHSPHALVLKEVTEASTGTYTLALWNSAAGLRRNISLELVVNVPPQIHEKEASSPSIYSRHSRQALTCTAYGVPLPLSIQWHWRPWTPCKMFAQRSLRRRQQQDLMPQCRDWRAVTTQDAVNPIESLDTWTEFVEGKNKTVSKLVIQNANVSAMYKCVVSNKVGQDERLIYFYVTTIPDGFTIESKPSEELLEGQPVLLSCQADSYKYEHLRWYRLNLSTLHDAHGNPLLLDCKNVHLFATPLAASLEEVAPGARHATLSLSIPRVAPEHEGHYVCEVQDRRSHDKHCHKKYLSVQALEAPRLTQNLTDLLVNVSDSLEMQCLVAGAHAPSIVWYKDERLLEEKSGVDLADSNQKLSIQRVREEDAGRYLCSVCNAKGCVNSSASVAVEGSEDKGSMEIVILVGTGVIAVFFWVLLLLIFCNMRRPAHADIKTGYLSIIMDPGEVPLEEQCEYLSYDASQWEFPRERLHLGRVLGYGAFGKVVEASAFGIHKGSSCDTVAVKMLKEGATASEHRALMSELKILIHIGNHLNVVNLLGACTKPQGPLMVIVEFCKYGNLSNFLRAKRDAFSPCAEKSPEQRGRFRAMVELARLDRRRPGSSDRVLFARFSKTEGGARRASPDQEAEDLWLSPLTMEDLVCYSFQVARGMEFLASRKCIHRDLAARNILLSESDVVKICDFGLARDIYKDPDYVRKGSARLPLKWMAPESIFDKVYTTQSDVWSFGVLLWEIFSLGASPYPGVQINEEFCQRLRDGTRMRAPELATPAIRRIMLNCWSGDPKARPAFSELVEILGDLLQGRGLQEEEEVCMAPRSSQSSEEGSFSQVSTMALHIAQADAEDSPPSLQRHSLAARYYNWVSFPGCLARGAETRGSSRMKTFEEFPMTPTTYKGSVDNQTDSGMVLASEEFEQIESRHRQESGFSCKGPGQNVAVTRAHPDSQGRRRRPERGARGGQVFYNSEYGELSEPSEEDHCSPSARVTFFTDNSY
# Sequence of Macrophage colony-stimulating factor 1 receptor (Homo sapiens) (P07333 whole entry): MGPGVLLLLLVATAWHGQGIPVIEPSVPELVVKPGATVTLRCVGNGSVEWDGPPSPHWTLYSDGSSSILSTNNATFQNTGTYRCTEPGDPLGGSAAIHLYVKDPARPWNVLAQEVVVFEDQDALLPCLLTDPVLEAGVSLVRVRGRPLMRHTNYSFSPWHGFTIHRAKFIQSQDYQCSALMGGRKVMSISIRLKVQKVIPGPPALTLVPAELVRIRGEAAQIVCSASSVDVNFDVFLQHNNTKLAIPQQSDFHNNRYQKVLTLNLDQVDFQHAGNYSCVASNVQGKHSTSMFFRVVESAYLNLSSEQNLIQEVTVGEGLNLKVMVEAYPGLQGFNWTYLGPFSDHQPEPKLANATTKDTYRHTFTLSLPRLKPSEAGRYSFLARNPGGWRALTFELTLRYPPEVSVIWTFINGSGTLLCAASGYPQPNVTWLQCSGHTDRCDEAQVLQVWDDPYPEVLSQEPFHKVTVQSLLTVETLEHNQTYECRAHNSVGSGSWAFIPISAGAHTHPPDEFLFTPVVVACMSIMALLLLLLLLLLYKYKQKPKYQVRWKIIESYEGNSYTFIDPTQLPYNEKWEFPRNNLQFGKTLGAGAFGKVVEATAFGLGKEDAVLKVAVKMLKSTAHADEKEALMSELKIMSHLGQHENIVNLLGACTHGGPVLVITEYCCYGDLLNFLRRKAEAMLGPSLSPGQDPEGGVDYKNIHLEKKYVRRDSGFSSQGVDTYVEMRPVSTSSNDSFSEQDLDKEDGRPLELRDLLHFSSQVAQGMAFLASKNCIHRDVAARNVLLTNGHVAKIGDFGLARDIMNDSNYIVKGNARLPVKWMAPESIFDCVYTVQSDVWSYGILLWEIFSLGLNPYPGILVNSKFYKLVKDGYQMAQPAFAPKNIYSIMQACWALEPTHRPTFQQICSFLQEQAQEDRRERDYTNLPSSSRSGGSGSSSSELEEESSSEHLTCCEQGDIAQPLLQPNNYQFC
# Sequence of Serine/threonine-protein kinase PLK1 (Homo sapiens) (P53350 whole entry): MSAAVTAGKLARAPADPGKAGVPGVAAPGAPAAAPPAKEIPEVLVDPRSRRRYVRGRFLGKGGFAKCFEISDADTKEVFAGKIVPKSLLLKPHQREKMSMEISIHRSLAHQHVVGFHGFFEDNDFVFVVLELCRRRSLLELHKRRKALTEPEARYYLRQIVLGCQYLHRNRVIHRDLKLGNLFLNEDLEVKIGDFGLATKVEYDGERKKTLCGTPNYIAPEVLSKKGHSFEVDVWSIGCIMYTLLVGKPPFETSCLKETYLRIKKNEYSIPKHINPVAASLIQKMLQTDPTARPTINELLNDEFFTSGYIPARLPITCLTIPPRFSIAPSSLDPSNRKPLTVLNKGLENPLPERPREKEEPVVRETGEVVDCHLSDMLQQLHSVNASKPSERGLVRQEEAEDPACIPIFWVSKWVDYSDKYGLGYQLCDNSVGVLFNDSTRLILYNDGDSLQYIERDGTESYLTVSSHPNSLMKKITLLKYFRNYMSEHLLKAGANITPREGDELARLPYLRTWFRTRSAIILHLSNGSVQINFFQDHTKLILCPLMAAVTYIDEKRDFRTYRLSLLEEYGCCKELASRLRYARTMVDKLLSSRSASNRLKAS
# Sequence of Serine/threonine-protein kinase Nek7 (Homo sapiens) (Q8TDX7 whole entry, looked up): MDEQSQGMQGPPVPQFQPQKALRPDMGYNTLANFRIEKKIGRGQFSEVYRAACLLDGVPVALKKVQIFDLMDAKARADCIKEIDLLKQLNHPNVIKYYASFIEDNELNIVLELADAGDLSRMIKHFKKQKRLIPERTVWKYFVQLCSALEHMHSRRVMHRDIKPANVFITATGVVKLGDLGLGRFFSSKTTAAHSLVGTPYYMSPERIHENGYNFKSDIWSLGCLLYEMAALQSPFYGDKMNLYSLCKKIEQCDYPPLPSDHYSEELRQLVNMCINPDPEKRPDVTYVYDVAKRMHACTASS
smiles,measurement,setting,value
Nc1nccc(-c2c(-c3ccc(F)cc3)ncn2CCCN2CCOCC2)n1,inhibition,[1],5.9%
same,inhibition,[2],2.11%
same,inhibition,[3],3.63%
same,inhibition,[4],4.66%
same,inhibition,[5],5.54%
same,inhibition,[6],3.27%
same,inhibition,[7],0.28%
same,inhibition,[8],5.79%
same,inhibition,[9],4.4%
same,inhibition,[10],9.19%
same,inhibition,[11],15.2%
same,inhibition,[12],2.14%
same,inhibition,[13],4.49%
same,inhibition,[14],10.5%
same,inhibition,[15],-6.25%
same,inhibition,[16],15.4%
same,inhibition,[17],17%
same,inhibition,[18],2.72%
same,inhibition,[19],1.51%
same,inhibition,[20],0.86%
